# Bioassay records (PubChem)
# FBW7 act: activators of human E3 ligase FBW7 | AlphaScreen FBW7–phospho-cyclin E peptide binding, activator screen | normalized activity (activation), % at 26.1 µM | hit rate 0.13% among 650,000 | AID 1259310; in the data active = normalized activity above about 1.9%;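 note: purified mutant Fbw7 with reduced substrate affinity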
# GPR151 activ: activates the human receptor GPR151; Q8TDV0; PathHunter beta-arrestin GPR151 cells, luminescence; activation, % at 11.2 µM; hit rate 1% among 650,000; AID 1508602; in the data active = activation above about 4.9%;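 note: 0% = median of compound wells and 100% = cells with positive control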
# MITF primary: inhibitors of human MITF | AlphaScreen MITF homodimerization, bead proximity signal | inhibition, % at 2.6 µM | hit rate 0.91% among 650,000 | AID 1259374; in the data active = inhibition above about 50%;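 note: 0% = vehicle wells with protein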
# TEAD-YAP inh: TEAD-YAP interaction inhibition; HEK-TIYL cells, TEAD-Gal4/YAP UAS-luciferase luminescence; inhibition, % at 9.12 µM; hit rate 1.4% among 640,000; AID 1259422; in the data active = inhibition above about 32%;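 note: 0% = median of test compound wells and 100% = reference inhibitor wells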
# MITF inh conf: human MITF inhibition, confirmation; shares compounds with MITF primary; AlphaScreen MITF homodimerization, biotin/His-MITF beads; inhibition, % at 2.6 µM; hit rate 16% among 4,700; AID 1259372;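 active = inhibition above a cutoff derived from the DMSO control wells, cut at about 28% in these data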;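 note: 0% = MITF dimer wells with DMSO only; inhibitors lower the bead chemiluminescence by keeping MITF from dimerizing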
# AS interf ctr: AlphaScreen optical interference, counter-screen; shares compounds with MITF primary; LysRS AlphaScreen counterscreen, signal interference, triplicate; inhibition, % at 2.6 µM; hit rate 7.6% among 4,700;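 active = inhibition above a cutoff derived from the DMSO control wells, cut at about 30% in these data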
# The depositor's hits bear a star; nt = no result given. Hits are enriched below; roughly 3.5% of the tested compounds scored in any of these assays.
SMILES,FBW7 act,GPR151 activ,MITF primary,TEAD-YAP inh,MITF inh conf,AS interf ctr
COc1ccc(C2(C(=O)N3CCC(Cn4nc(-c5cccs5)ccc4=O)CC3)CC2)cc1,0,0,-1,-5,nt,nt
COc1cc(C(=O)Nc2cccnc2)ccc1OCc1ccccc1Cl,0,0,74*,-2,-3,-2
OCCN1CCN(Cc2cc(Br)cs2)CC1,0,0,73*,-5,-1,-1
O=C(CCn1cnc2ccccc21)N/N=C\c1cccnc1,0,1,7,11,nt,nt
C/C(=N/NC(=O)c1ccc(O)cc1)c1ccc(O)cc1,0,-1,-14,-7,nt,nt
COc1ccc(OCC(=O)OCC(=O)COC(=O)COc2ccc(OC)cc2)cc1,0,-1,77*,4,11,6
CCCCN(CC)C(=O)NCc1noc2ccccc12,0,0,-21,-2,nt,nt
Cc1ccc(C2c3cccn3CCN2C(=O)Nc2ccccc2)cc1 (centres undefined),0,0,6,-5,nt,nt
CCOC(=O)c1ccc(NC(=O)NC2(C(F)(F)F)Oc3ccccc3O2)cc1,0,0,5,-14,nt,nt
C=CCn1c(=C(C#N)C#N)s/c(=C\c2ccc(Br)cc2)c1=O,0,2,-6,-7,nt,nt
CN1CCN(Cc2c3ccccc3cc3ccccc23)CC1,0,-1,76*,2,20,23
CS(=O)(=O)c1ccccc1C(=O)Nc1nc(-c2ccccn2)cs1,-2,1,57*,19,38*,100*
Cc1sc2nc(CNCc3ccco3)[nH]c(=O)c2c1-c1ccccc1,0,3,58*,5,-1,5
CCCN(CCO)Cc1c(F)cccc1Cl,0,1,56*,-2,-7,-9
COCCNCCOCCOc1c(C)cccc1C(C)(C)C,0,-2,61*,-8,16,18
Cc1cc(=O)n(C)c(=O)n1CCCCCCNCCO,0,1,14,4,nt,nt
Cc1cc2nn(-c3ccccc3)nc2cc1NC(=O)C(C)C,0,-1,19,19,nt,nt
COc1ccc(-c2cc(C(=O)NCc3cccnc3)no2)cc1,0,0,1,-29,nt,nt
CCC(C)c1nc(Cn2cnc3cc(C)c(C)cc32)no1 (centres undefined),2,0,-5,-11,nt,nt
COc1cccc(NC(=O)C(=O)N/N=C(\C)CC(=O)NC2CCCCCCC2)c1,0,-3,3,-50,nt,nt
CCOC(=O)c1cnn(-c2ccccc2Cl)c1CNCCNC(C)=O,0,-1,83*,1,1,-3
O=C(CN(c1ccc(Cl)c(C(F)(F)F)c1)S(=O)(=O)c1ccccc1)NCc1cccnc1,0,0,51*,5,-4,-6
Cc1cc(C(C)(C)C)ccc1OCCOCCN(C)C,0,2,72*,12,-2,-7
COc1ccccc1-c1c(C)nn2c(NCc3cccs3)cc(C)nc12,0,1,54*,-5,1,14
CN(Cc1ccccc1)c1ncnc(N)c1[N+](=O)[O-],0,-1,4,0,nt,nt
SMILES,FBW7 act,GPR151 activ,MITF primary,TEAD-YAP inh,MITF inh conf,AS interf ctr
COc1cc(CN2CCN(Cc3ccccc3C)CC2)cc(OC)c1,0,-1,80*,-3,2,10
C=CCn1c(SCC(=O)Nc2ccccc2Cl)nc2cc(C(=O)NCc3ccco3)ccc2c1=O,0,0,0,9,nt,nt
COc1ccc(NC(=O)c2sc3nc4ccc(C)cc4cc3c2N)cc1OC,0,0,65*,-6,7,21
CCN1CCN(CCOCCOc2ccccc2)CC1,0,-1,54*,12,4,11
O=C(CNCCc1ccccc1)Nc1ccccc1N1CCOCC1,0,0,51*,-11,6,12
CS(=O)(=O)N1CCC(N2CCN(Cc3ccccc3)CC2)CC1,0,1,54*,-3,7,20
CCOC(=O)C1CCCN(CCc2ccccc2)C1 (centres undefined),0,2,59*,5,-11,-5
COc1cc(CN2CCN(Cc3ccccc3Cl)CC2)cc2c1OCO2,0,-1,76*,-2,15,12
COc1ccc(-c2cccc(C(=O)NCCCN3CCCC3=O)c2)cc1,0,2,-10,-10,nt,nt
O=C(Nc1ccc(NC(=O)c2cc(Br)ccc2Cl)cc1Br)c1ccccc1,0,1,-7,17,nt,nt
CC1=NN(c2ccc(C)c(Cl)c2)C(=O)/C1=C\c1ccc(-c2ccc(S(N)(=O)=O)cc2)o1,0,-1,3,10,nt,nt
CCN(CC)C(=O)Cn1cnc2sc(C(=O)Nc3cc(C)c(Cl)cc3OC)c(C)c2c1=O,0,-1,-18,-6,nt,nt
COc1ccc(OC)c(CN2CCN(Cc3cccc(Br)c3)CC2)c1,0,0,59*,0,18,18
COc1ccc(-c2ncnn2-c2sc3c(c2C#N)CCCCC3)cc1OC,0,0,-10,-1,nt,nt
COc1ccc(C(=O)N/N=C/c2cc(OC)c(O)c(OC)c2)cc1OC,0,-2,9,-21,nt,nt
Cc1c(C(=O)Nn2cnnc2)cccc1[N+](=O)[O-],0,0,0,2,nt,nt
COc1cc(-c2nc(Nc3ccc(OCc4ccccc4)cc3)c3ccccc3n2)cc(OC)c1OC,0,0,5,10,nt,nt
Cc1ccc(Nc2nnc(SCC(=O)N3CCOCC3)s2)cc1,0,-2,4,-6,nt,nt
CCOc1cc(NC(=O)c2ccccn2)c(OCC)cc1NC(C)=O,0,0,60*,6,52*,76*
COc1ccc(NC(=O)CN2C(=O)C(C)Oc3ccc(C)cc32)cc1 (centres undefined),0,-1,23,5,nt,nt
COc1ccc(CN2CCN(CCOc3ccccc3C#N)CC2)c(OC)c1OC,0,0,69*,1,1,20
c1ccc2c(CN3CCN(Cc4ccncc4)CC3)cccc2c1,0,-1,55*,-1,2,2
O=C(Cn1nc2n(Cc3ccc(F)cc3)c3ccccc3n2c1=O)NC1CC1,0,0,10,-4,nt,nt
CC1=NN(c2ccc3cccc(O)c3n2)C(=O)C1,0,2,90*,7,115*,101*
CCN(CC)C(=S)SCc1c(C)c(C)c(Br)c(C)c1C,0,1,52*,8,3,7
CSc1ccc(C2C(C(=O)OCCc3ccccc3)=C(C)NC3=C2C(=O)CCC3)cc1 (centres undefined),0,1,10,-1,nt,nt
O=C(O)c1ccc(S(=O)(=O)c2ccc(C(=O)O)cc2)cc1,0,-1,-1,-7,nt,nt
